Unmarked numbers belong to inactive results. Records with an inconclusive call do not appear. The source made the active and inactive calls. Calls follow the shape of the dose curve; as a rule, active = well fitted curve in the direction sought with a large enough effect; inconclusive = small, poorly fitted or top-dose-only effect, or another doubt; inactive = no such curve, though single readings can be large; an effect the other way counts as inactive or inconclusive.
Target: Arylsulfatase A (Homo sapiens) (UniProt P15289)
Sequence (P15289 whole entry, looked up): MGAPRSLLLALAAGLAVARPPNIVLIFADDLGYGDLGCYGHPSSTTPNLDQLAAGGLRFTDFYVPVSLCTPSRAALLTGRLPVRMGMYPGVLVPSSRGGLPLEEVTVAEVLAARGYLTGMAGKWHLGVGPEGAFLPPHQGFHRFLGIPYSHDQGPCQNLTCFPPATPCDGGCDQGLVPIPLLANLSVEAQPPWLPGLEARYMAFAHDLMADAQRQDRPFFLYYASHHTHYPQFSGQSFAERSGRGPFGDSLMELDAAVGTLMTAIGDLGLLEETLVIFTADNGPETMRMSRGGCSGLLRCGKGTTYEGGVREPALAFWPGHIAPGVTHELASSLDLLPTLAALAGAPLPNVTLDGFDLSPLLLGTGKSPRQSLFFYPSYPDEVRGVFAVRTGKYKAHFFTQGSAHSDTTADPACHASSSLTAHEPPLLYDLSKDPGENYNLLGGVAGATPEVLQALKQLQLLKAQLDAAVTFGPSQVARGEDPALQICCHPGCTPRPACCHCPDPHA
Test: qHTS screen for enhancers of Arylsulfatase A (ASA1): LOPAC Validation Assay (AID 720538); as to activity change, positive = activation: 0% is about no effect
Conditions: ASA enzyme activity, LOPAC qHTS enhancer assay; series mostly up to 57.5 µM; activity change, positive = activation: at the top concentration
Outline: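 SV40-transformed fibroblasts from an MLD patient (ASA-I179S) were treated with compound for 48 h at 37 C. They were then lysed with 0.5 mM pNCS substrate (final) for 14 h at room temperature and stopped with NaOH; signal read by fluorescence (Ex 525/Em 598 nm), with increase denoting enhanced activity.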

Row | Compound | activity change, positive = activation | outcome
1 | CCn1ccnc1CC1COc2ccccc2O1 (stereo unspecified) | 6.78% | –
2 | CC(C)(C)c1ccc(C(=O)CCCN2CCC(OC(c3ccccc3)c3ccccc3)CC2)cc1 | – | inactive
3 | CCN(CC)CC(=O)Nc1c(C)cccc1C | 10.4% | –
4 | Cc1ccc(/C(=C\CN2CCCC2)c2ccccn2)cc1 | – | inactive
5 | O=C(O)CP(=O)(O)O | – | inactive
6 | CN1CCN(CC(=O)N2c3ccccc3C(=O)Nc3cccnc32)CC1 | -15.9% | –
7 | COc1ccc([C@@H]2Sc3ccccc3N(CCN(C)C)C(=O)[C@@H]2OC(C)=O)cc1 | -40.7% | –
8 | CC(=O)Oc1cc(C(C)C)c(OCCN(C)C)cc1C | 22.2% | –
9 | C(=C\c1ccccc1)/CN1CCN(C(c2ccccc2)c2ccccc2)CC1 | -10.3% | –
10 | Cc1cccc(C)c1NC(=O)C(C)N (stereo unspecified) | -24% | –
11 | CCOC(=O)C1=C(C)NC(C)=C(C(=O)OC)C1c1cccc(Cl)c1Cl (stereo unspecified) | -9.8% | –
12 | COCCCC/C(=N\OCCN)c1ccc(C(F)(F)F)cc1 | -62.9% | –
13 | CC(C)(C)NCC(O)c1cc(O)cc(O)c1 (stereo unspecified) | -34% | –
14 | Cc1ccc(Cl)c(Nc2ccccc2C(=O)O)c1Cl | – | inactive
15 | CN(C)C(=O)Oc1ccc[n+](C)c1 | -5.23% | –

System: not listed separately
Test: qHTS for compounds that reverse cellular toxicity of Amyloid beta (A-beta) peptide in yeast: LOPAC Validation Assay (AID 720559);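 also: plate controls were DMSO for no effect and equimolar ferric chloride plus clioquinol rescue for full effect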
Conditions: yeast expressing A-beta; series mostly up to 46.1 µM; growth rescue, positive = activation: at the top concentration
Outline: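 Yeast expressing toxic A-beta grown with pinned compounds at 30 C for 48 hr. Growth measured as absorbance at 600 nm; data normalized to DMSO and to an equimolar FeCl3/clioquinol mixture as positive control.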

Row | Compound | growth rescue, positive = activation
16 | CCCCCCCC/C=C\CCCCCCCC(=O)NCc1ccc(O)c(OC)c1 | -6.32%
17 | CCn1cc(C(=O)O)c(=O)c2cc3c(cc21)OCO3 | -3.76%
18 | COc1ccc2c(c1OC)C(=O)O[C@@H]2[C@H]1c2c(cc3c(c2OC)OCO3)CCN1C | -0.332%

System: not listed separately
Test: qHTS for Activators of Parkin Expression: LOPAC Validation Assay (NLuc Reporter) (AID 720572; also: potency is read from the fitted curve at half-maximal effect)
Conditions: Parkin promoter NanoLuc reporter cells, luminescence; series mostly up to 46.1 µM; activation: at the top concentration
Outline: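 NLuc signal, read 10 min after reagent and following a prior FLuc read, is normalized to DMSO (0) and positive controls (100%). Cells: neuronal Parkin-promoter coincidence reporter line; compounds tested 7-point, 24 h, 37 C, 5% CO2.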

Row | Compound | activation | Potency
19 | CCN(CC)CCNC(=O)c1cc(S(C)(=O)=O)ccc1OC | -0.446% | –
20 | c1cnc(N2CCN(Cc3ccc4c(c3)OCO4)CC2)nc1 | -0.641% | –
21 | CCN(CC)CCCN(c1ccccc1)C1Cc2ccccc2C1 | 7.94% | –
22 | COC(=O)C1=C(C)NC(C)=C(C(=O)OCCN(C)Cc2ccccc2)C1c1cccc([N+](=O)[O-])c1 (stereo unspecified) | – | 16.4 µM (active)
23 | CCn1cc(C(=O)O)c(=O)c2cc3c(cc21)OCO3 | -5.86% | –
24 | CN1CCN(C2=Nc3ccccc3Oc3ccc(Cl)cc32)CC1 | -0.995% | –
25 | Cc1nc2sccn2c(=O)c1CCN1CCC(=C(c2ccc(F)cc2)c2ccc(F)cc2)CC1 | -12.5% | –
26 | N[C@@H](COP(=O)(O)O)C(=O)O | -3.01% | –
27 | CC(N=C(NC#N)Nc1ccncc1)C(C)(C)C (stereo unspecified) | -0.42% | –
28 | FC(F)(F)c1ccccc1-n1ccnc1 | -4.9% | –
29 | CCC(=O)c1ccc2c(c1)N(CCCN(C)C)c1ccccc1S2 | -6.92% | –
30 | CC(C)[N+](C)(CCOC(=O)C1c2ccccc2Oc2ccccc21)C(C)C | -1.47% | –
31 | CO[C@@]1(NC(=O)CSCC#N)C(=O)N2C(C(=O)O)=C(CSc3nnnn3C)CS[C@@H]21 | -3.53% | –
32 | CCn1ccnc1CC1COc2ccccc2O1 (stereo unspecified) | -2.23% | –
33 | CC(C)(C)c1ccc(C(=O)CCCN2CCC(OC(c3ccccc3)c3ccccc3)CC2)cc1 | 5.05% | –
34 | CCN(CC)CC(=O)Nc1c(C)cccc1C | 0.0771% | –
35 | Cc1ccc(/C(=C\CN2CCCC2)c2ccccn2)cc1 | -1.12% | –
36 | O=C(O)CP(=O)(O)O | -1.52% | –
37 | COc1ccc([C@@H]2Sc3ccccc3N(CCN(C)C)C(=O)[C@@H]2OC(C)=O)cc1 | -0.427% | –
38 | CC(=O)Oc1cc(C(C)C)c(OCCN(C)C)cc1C | -0.23% | –
39 | C(=C\c1ccccc1)/CN1CCN(C(c2ccccc2)c2ccccc2)CC1 | -9.88% | –
40 | CCOC(=O)C1=C(C)NC(C)=C(C(=O)OC)C1c1cccc(Cl)c1Cl (stereo unspecified) | – | 2.59 µM (active)
41 | COCCCC/C(=N\OCCN)c1ccc(C(F)(F)F)cc1 | -2.18% | –
42 | CC(C)(C)NCC(O)c1cc(O)cc(O)c1 (stereo unspecified) | 4.68% | –
43 | Cc1ccc(Cl)c(Nc2ccccc2C(=O)O)c1Cl | 11.6% | –

System: not listed separately
Test: qHTS for Activators of Parkin Expression: LOPAC Validation Assay (FLuc Reporter) (AID 720573)
Conditions: Cell line, PRKN promoter firefly luciferase reporter, vehicle wells = 0, positive control = 100%; series mostly up to 46.1 µM; activation: at the top concentration
Outline: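 Neuronal cell line stably expressing FLuc/NLuc coincidence reporter under the Parkin promoter, 1,500 cells/well, dosed 24 h after seeding in 7-point series for 24 h at 37 C. FLuc luminescence read; normalized to DMSO and positive control (100%).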

Row | Compound | activation
44 | CCN(CC)CCNC(=O)c1cc(S(C)(=O)=O)ccc1OC | -5.62%
45 | CCCCCCCC/C=C\CCCCCCCC(=O)NCc1ccc(O)c(OC)c1 | 1.6%
46 | CCn1cc(C(=O)O)c(=O)c2cc3c(cc21)OCO3 | -10.8%
47 | CN1CCN(C2=Nc3ccccc3Oc3ccc(Cl)cc32)CC1 | -12.7%
48 | CC(N=C(NC#N)Nc1ccncc1)C(C)(C)C (stereo unspecified) | -8.52%
49 | FC(F)(F)c1ccccc1-n1ccnc1 | -6.87%
50 | CCC(=O)c1ccc2c(c1)N(CCCN(C)C)c1ccccc1S2 | -18.6%
51 | CC(C)[N+](C)(CCOC(=O)C1c2ccccc2Oc2ccccc21)C(C)C | 0.221%
52 | CCn1ccnc1CC1COc2ccccc2O1 (stereo unspecified) | 11.7%
53 | CCN(CC)CC(=O)Nc1c(C)cccc1C | 8.55%
54 | Cc1ccc(/C(=C\CN2CCCC2)c2ccccn2)cc1 | -3.49%
55 | CC(=O)Oc1cc(C(C)C)c(OCCN(C)C)cc1C | -2.83%
56 | COCCCC/C(=N\OCCN)c1ccc(C(F)(F)F)cc1 | -1.41%
57 | CC(C)(C)NCC(O)c1cc(O)cc(O)c1 (stereo unspecified) | -4.74%

Target: Hexokinase-4 (Homo sapiens) + Glucokinase regulatory protein (Homo sapiens) (UniProt P35557+Q14397)
Sequence (P35557 whole entry, looked up): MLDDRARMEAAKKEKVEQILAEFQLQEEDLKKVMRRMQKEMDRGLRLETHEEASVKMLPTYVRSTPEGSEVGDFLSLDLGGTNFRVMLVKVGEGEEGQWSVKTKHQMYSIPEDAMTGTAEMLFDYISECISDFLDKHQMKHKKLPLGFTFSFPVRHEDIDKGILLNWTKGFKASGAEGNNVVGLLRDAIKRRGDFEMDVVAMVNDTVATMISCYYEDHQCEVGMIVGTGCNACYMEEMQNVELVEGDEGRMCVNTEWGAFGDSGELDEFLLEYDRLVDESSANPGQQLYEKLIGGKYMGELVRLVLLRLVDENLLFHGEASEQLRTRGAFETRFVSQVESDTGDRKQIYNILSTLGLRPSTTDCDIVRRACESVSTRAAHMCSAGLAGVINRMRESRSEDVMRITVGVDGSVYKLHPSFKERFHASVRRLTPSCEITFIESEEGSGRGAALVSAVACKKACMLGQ
Sequence (Q14397 whole entry, looked up): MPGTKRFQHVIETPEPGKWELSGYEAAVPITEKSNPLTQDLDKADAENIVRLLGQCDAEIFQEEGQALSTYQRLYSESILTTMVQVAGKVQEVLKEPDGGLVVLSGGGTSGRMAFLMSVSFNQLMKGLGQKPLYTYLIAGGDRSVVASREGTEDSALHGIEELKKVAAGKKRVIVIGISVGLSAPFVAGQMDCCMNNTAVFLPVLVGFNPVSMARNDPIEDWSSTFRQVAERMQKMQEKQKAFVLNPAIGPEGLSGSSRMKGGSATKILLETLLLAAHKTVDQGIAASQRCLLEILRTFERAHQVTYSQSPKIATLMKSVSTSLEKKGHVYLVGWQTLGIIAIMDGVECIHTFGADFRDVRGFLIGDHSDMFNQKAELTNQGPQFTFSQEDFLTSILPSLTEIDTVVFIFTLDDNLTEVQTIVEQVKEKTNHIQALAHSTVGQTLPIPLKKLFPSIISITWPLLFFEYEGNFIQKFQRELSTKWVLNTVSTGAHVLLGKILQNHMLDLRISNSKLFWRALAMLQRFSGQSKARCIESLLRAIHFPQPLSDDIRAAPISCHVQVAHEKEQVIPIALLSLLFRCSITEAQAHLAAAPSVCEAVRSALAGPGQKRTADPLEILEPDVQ
Test: qHTS assay for inhibitors of recombinant human GCK-GKRP interaction: Diaphorase-coupled assay (AID 743205)
Conditions: G6PDH/diaphorase resorufin fluorescence; series mostly up to 57.5 µM; activity change, positive = activation: at the top concentration
Outline: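 Compounds pre-incubated 20 min with substrate, then 10 nM GST-GCK with 10 nM FLAG-GKRP added. GCK activity coupled via G6PDH and diaphorase to resorufin (5 mM glucose, 0.4 mM ATP, 0.15 mM NADP+, pH 7.6), read kinetically over 30 minutes at Ex 525/Em 590 nm.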

Row | Compound | activity change, positive = activation
58 | CCN(CC)CCNC(=O)c1cc(S(C)(=O)=O)ccc1OC | -3.44%
59 | c1cnc(N2CCN(Cc3ccc4c(c3)OCO4)CC2)nc1 | 4.45%
60 | CC[N+](C)(C)c1cccc(O)c1 | -6.33%
61 | CCCCCCCC/C=C\CCCCCCCC(=O)NCc1ccc(O)c(OC)c1 | -8.91%
62 | CCN(CC)CCCN(c1ccccc1)C1Cc2ccccc2C1 | -6.92%
63 | CCn1cc(C(=O)O)c(=O)c2cc3c(cc21)OCO3 | -0.183%
64 | CN1CCN(C2=Nc3ccccc3Oc3ccc(Cl)cc32)CC1 | -4.64%
65 | CC1=NS(=O)(=O)c2cc(Cl)ccc2N1 | -4.81%
66 | Cc1nc2sccn2c(=O)c1CCN1CCC(=C(c2ccc(F)cc2)c2ccc(F)cc2)CC1 | -0.693%
67 | N[C@@H](COP(=O)(O)O)C(=O)O | -4.82%
68 | CCN(CC)CCOCCOC(=O)C1(c2ccccc2)CCCC1 | 1.52%
69 | CC(N=C(NC#N)Nc1ccncc1)C(C)(C)C (stereo unspecified) | -0.592%
70 | Fc1ccc(C(c2ccc(F)cc2)N2CCN(C/C=C/c3ccccc3)CC2)cc1 | -9.08%
71 | FC(F)(F)c1ccccc1-n1ccnc1 | -1.5%
72 | COc1ccc2c(c1OC)C(=O)O[C@@H]2[C@H]1c2c(cc3c(c2OC)OCO3)CCN1C | -6.95%
73 | CCC(=O)c1ccc2c(c1)N(CCCN(C)C)c1ccccc1S2 | 2.1%
74 | CC(C)NCC(O)c1cc(O)cc(O)c1 (stereo unspecified) | -12.5%

Row | Compound | activity change, positive = activation
75 | CC(C)[N+](C)(CCOC(=O)C1c2ccccc2Oc2ccccc21)C(C)C | 1.7%
76 | COCCc1ccc(OCC(O)CNC(C)C)cc1 (stereo unspecified) | 3.72%
77 | CO[C@@]1(NC(=O)CSCC#N)C(=O)N2C(C(=O)O)=C(CSc3nnnn3C)CS[C@@H]21 | -4.36%
78 | CCn1ccnc1CC1COc2ccccc2O1 (stereo unspecified) | -2.97%
79 | CC(C)(C)c1ccc(C(=O)CCCN2CCC(OC(c3ccccc3)c3ccccc3)CC2)cc1 | -4.39%
80 | CCN(CC)CC(=O)Nc1c(C)cccc1C | -1.28%
81 | O=C(O)CP(=O)(O)O | 1.21%
82 | CN1CCN(CC(=O)N2c3ccccc3C(=O)Nc3cccnc32)CC1 | -4.45%
83 | COc1ccc([C@@H]2Sc3ccccc3N(CCN(C)C)C(=O)[C@@H]2OC(C)=O)cc1 | 3.77%
84 | CC(=O)Oc1cc(C(C)C)c(OCCN(C)C)cc1C | -0.894%
85 | C(=C\c1ccccc1)/CN1CCN(C(c2ccccc2)c2ccccc2)CC1 | -1.4%
86 | Cc1cccc(C)c1NC(=O)C(C)N (stereo unspecified) | 0.932%
87 | CCOC(=O)C1=C(C)NC(C)=C(C(=O)OC)C1c1cccc(Cl)c1Cl (stereo unspecified) | -10.8%
88 | COCCCC/C(=N\OCCN)c1ccc(C(F)(F)F)cc1 | -3.98%
89 | CC(C)(C)NCC(O)c1cc(O)cc(O)c1 (stereo unspecified) | -1.55%
90 | Cc1ccc(Cl)c(Nc2ccccc2C(=O)O)c1Cl | 1.17%
91 | CN(C)C(=O)Oc1ccc[n+](C)c1 | 0.229%
